tim23-1 inh – growth inhibitors of tim23-1 mutant yeast, primary screen, luminescence, uHTS | S. cerevisiae tim23-1 growth, BacTiter-Glo luminescence, 24 h | inhibition, % at 20 µM | 330,000 tested, 1.3% active | AID 463212, 2010;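 active = growth inhibition of the mutant yeast at or above 50%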;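 note: temperature-sensitive mutant grown at 25 °C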
NALP1 inh – NALP1 inflammasome inhibitors in reconstituted yeast, colorimetric, S. cerevisiae, triplicate retest. 280,000 tested, 0.61% active. AID 2071, 2009. inhibition, % at 10 µM. S. cerevisiae NALP1/ASC/caspase-1 growth, X-gal OD620, 72 h; in the data active = inhibition mostly above about 24%, no sharp cut-off; inactive = mostly below about 32%
tim10-1 inh – growth inhibitors of tim10-1 mutant yeast, primary screen, luminescence, uHTS; S. cerevisiae tim10-1 ts strain growth, BacTiter-Glo, 24 h; inhibition, % at 20 µM; 330,000 tested, 2.2% active; AID 463190, 2010;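 active = inhibition of at least 40%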;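 note: mutant grown at 25 °C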
TIM10 inh – growth inhibitors of isogenic TIM10 control yeast, primary screen, counter-screen for tim10-1 yeast inhibitor project, luminescence, uHTS; inhibition, % at 10 µM; 330,000 tested, 1.4% active; S. cerevisiae TIM10 strain growth, BacTiter-Glo luminescence, 24 h; AID 463195, 2010;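 active = inhibition of 40% or more at the single tested concentration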;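 note: wild-type TIM10 isogenic control strain grown at permissive 25 °C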
NLRP3 yeast inh – NALP3 inflammasome inhibitors in reconstituted yeast, primary screen, luminescence, uHTS. Yeast reconstituted NLRP3/ASC/caspase-1, beta-gal luminescence, 24 h. inhibition, % at 10 µM. 330,000 tested, 0.39% active. AID 2825, 2010;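 active = inhibition of 50% or more; inactive = inhibition below 50%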
tim10-1 confirm – growth inhibitors of tim10-1 mutant yeast, confirmation, single concentration, luminescence, S. cerevisiae; shares compounds with tim10-1 inh; S. cerevisiae tim10-1 ts strain growth, BacTiter-Glo, 24 h; inhibition, % at 20 µM; 7,400 tested, 56% active; AID 463213, 2010;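 active = inhibition of yeast growth at or above a set limit in either of two repeat tests at 20 µM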;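 note: tim10-1 mutant grown at permissive 25 °C to find synthetic lethal compounds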
tim10 confirm – growth inhibitors of wild-type TIM10 yeast, confirmation, counter-screen for tim10-1 synthetic lethality project, single concentration, luminescence, S. cerevisiae | AID 463215, 2010 | shares compounds with TIM10 inh | 4,600 tested, 63% active | inhibition, % at 10 µM | S. cerevisiae tim10 strain growth, BacTiter-Glo luminescence, 24 h;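 active = inhibition of yeast growth at or above a set limit in either of two replicates at 10 µM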; note: this counterscreen used the strain with wild-type TIM10
tim23-1 conf – tim23-1 mutant yeast growth inhibitors, confirmation, luminescence, single concentration; 4,400 tested, 83% active; inhibition, % at 20 µM; shares compounds with tim23-1 inh; S. cerevisiae tim23-1 growth, BacTiter-Glo luminescence, 24 h;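 active = inhibition above about 39% in either of two replicate wells at 20 µM, limit read from the data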;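 note: temperature-sensitive tim23-1 mutant grown at 25 °C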
A number is an active result; n = inactive; x = not tested or not shown. Shown are actives, neighbours in structure and some others; about 4% of the full set was active somewhere.

SMILES | tim23-1 inh | NALP1 inh | tim10-1 inh | TIM10 inh | NLRP3 yeast inh | tim10-1 confirm | tim10 confirm | tim23-1 conf
O=C(NCc1cccnc1)/C(=C/c1ccc(-c2ccc(Cl)cc2)o1)S(=O)(=O)c1ccccc1 | 59.2 | n | 52.4 | 52.7 | n | 48.4 | 49.1 | 57.2
O=C(N/N=C/c1coc2ccccc2c1=O)c1cc(Br)c(O)c(Br)c1 | n | n | n | n | n | x | x | x
CCOc1ccc(C(C)(C)C)cc1S(=O)(=O)n1nc(C)cc1C | 54 | n | 46 | 46 | n | 41 | n | 51
COc1cccc2[nH]c3c(N4CCc5ccccc5C4)ncnc3c12 | n | n | n | n | n | x | x | x
CCOC(=O)c1sc(NC(=O)c2c(C)nn(Cc3ccccc3)c2C)cc1C | 50 | n | 43 | 61 | n | 46 | n | 52
O=C1C2C(C(=O)N1/N=C/c1ccc([N+](=O)[O-])o1)C1C=CC2C12CC2 (stereo not given) | 64 | n | 57 | 43 | n | 50 | n | 62
Cc1ccc(-n2nnnc2-c2cccc(C)c2)cc1 | n | n | n | n | n | x | x | x
CC(C)(C)c1nnc(NS(=O)(=O)c2cc(Cl)ccc2Cl)s1 | n | n | n | n | n | x | x | x
COc1ccc(C(=O)NCCc2nnc3ccc(SCC(=O)N4CCCC4)nn23)cc1 | n | n | n | n | n | x | x | x
COc1ccc(CCNC(=O)C2CCN(S(=O)(=O)c3ccc(F)cc3)CC2)cc1 | n | n | n | n | n | x | x | x
CC(=O)Nc1ccc(S(=O)(=O)NCCC(=O)OCc2ccc([N+](=O)[O-])cc2)cc1 | n | n | n | n | n | x | x | x
O=C(COc1ccc2c3c(c(=O)oc2c1)CCC3)Nc1ccc(CN2CCOCC2)cc1 | n | n | n | n | n | x | x | x
N/C(=N\OC(=O)CCC1CCCCC1)c1cccc([N+](=O)[O-])c1 | 54 | n | 79 | 62 | n | 79 | 49 | 77
Cc1ccc(C2(C(F)(F)F)NC(=O)N3CCN=C3S2)cc1 (stereo not given) | n | n | n | n | n | x | x | x
Cc1onc(-c2ccccc2)c1-c1nc2cc(Cl)ccc2c(=O)o1 | 68 | n | 43 | n | n | n | x | 53
CN(C(=O)C1CCN(S(=O)(=O)c2ccccc2)CC1)c1c(N)n(Cc2ccccc2)c(=O)[nH]c1=O | n | x | n | n | n | x | x | x
COCCN(C(=O)C1CC1)c1nnc(-c2ccc(C)cc2)s1 | n | n | n | n | n | x | x | x
COc1cccc2cc(C(=O)CS(=O)(=O)c3ccc(C(C)(C)C)cc3)c(=O)oc12 | 52.3 | n | 47.9 | n | n | n | x | 54.4
Cc1cc(C)nc(N/C(=N\S(=O)(=O)Cc2ccccc2)Nc2ccccc2Br)n1 | n | n | n | n | n | x | x | x
O=C(NC(=S)NC1C2CC3CC(C2)CC1C3)c1ccccc1 (stereo not given) | 54 | n | 48 | 41 | n | 39 | n | 67
CC(N)C(=O)NC(C(=O)N1CCCC1C(=O)NC(c1ccccc1)c1ccccc1)C(C)C (stereo not given) | n | x | n | n | n | x | x | x
CC12CCC(C/C1=N/OC(=O)c1cccc([N+](=O)[O-])c1)C2(C)C (stereo not given) | 70 | n | 42 | 62 | n | 66 | 72 | 75
O=C1C(Cl)=C(NCc2cccnc2)C(=O)c2ccccc21 | 69 | n | 45 | n | n | n | x | 64
Clc1ccc(-c2n[nH]c3c2CCC3)cc1Cl | 59.2 | n | 55.8 | 49.4 | n | 48.5 | 56.7 | n
O=C1Nc2ccc(Cl)cc2/C1=C/C1CC=CCC1 (stereo not given) | 64 | n | 78 | 59 | n | 87 | n | 65
SMILES | tim23-1 inh | NALP1 inh | tim10-1 inh | TIM10 inh | NLRP3 yeast inh | tim10-1 confirm | tim10 confirm | tim23-1 conf
CCN(CC)S(=O)(=O)c1cc(NC(=O)Cn2ncc(Cl)c(Cl)c2=O)ccc1C | n | n | n | n | n | x | x | x
CCOc1cc(/C=N/NC(=O)c2ccncc2)cc(Cl)c1OS(C)(=O)=O | n | n | n | n | n | x | x | x
Cc1ccc(O)c(NC(=O)C2CC(c3c(F)cccc3Cl)=NO2)c1 (stereo not given) | 54.4 | n | 44.4 | n | n | n | x | 60.2
CNc1ccc(/C=C(\C#N)c2ccccn2)cc1[N+](=O)[O-] | n | n | n | n | n | x | x | x
Cc1c(OC(C)C(=O)NCCCn2ccnc2)ccc2c3c(c(=O)oc12)CCC3 (stereo not given) | n | n | n | n | n | x | x | x
Cc1c(Cc2ccccc2)c(NCCN(C)C)n2c(nc3ccccc32)c1C#N | 58 | n | 48 | 69 | n | 57 | 80 | 69
Cc1cccc(Cn2cc(/C=C/[N+](=O)[O-])c3ccccc32)c1 | 67 | n | 66 | 67 | n | 71 | 82 | 74
CCSC1=NCCN1C(=O)Cc1ccc(-c2ccccc2)cc1 | 67 | n | 77 | 76 | n | 76 | 74 | n
COc1ccc(NC(=O)CN(c2ccc(F)cc2)S(=O)(=O)c2ccccc2)c(OC)c1 | n | n | n | n | n | x | x | x
COc1cc(/C=C2\SC(=S)N(NS(=O)(=O)c3ccc(C)cc3)C2=O)cc(OC)c1OC | n | n | n | n | n | x | x | x
S=c1[nH]nc(-c2cccnc2)n1C1CCCCC1 | n | n | n | n | n | x | x | x
Cc1ccc(Nc2nc(-c3c(C)nc4ccccn34)cs2)cc1 | 54 | n | 51 | 58 | n | 32 | 58 | 43
N/C(Cc1ccc([N+](=O)[O-])cc1)=N\OC(=O)COc1cccc2ccccc12 | 60 | n | 64 | 76 | n | 73 | 72 | 91
CCC(=O)Nc1ccc(C(=O)N/N=C/c2cc(Br)c(OC)cc2OC)cc1 | n | n | n | n | n | x | x | x
Cc1ccc(N=Cc2cc(Br)cc(Cl)c2O)cc1 | 77 | n | 51 | n | n | n | x | 78
CC1(C)C(CSc2nc3ccccc3[nH]2)C1(Cl)Cl (stereo not given) | 57 | n | 45 | n | n | n | x | 60
CCN(CC)CCN(C(=O)CCS(=O)(=O)c1ccccc1)c1nc2cc(C)cc(C)c2s1 | 54.8 | n | 50.9 | 44.1 | n | n | 29.6 | 39.0
Cc1cccc(/C(N)=N/OC(=O)c2cccc3ccccc23)c1 | 81.6 | n | 63.7 | 86.7 | n | 54.5 | 84.8 | 47.2
COc1ccc(S(=O)(=O)CC(=O)c2cc3cccc(C)c3oc2=O)cc1 | 65.3 | n | 53.0 | n | n | n | x | 56.8
N#CC1=C(N)OC(c2ccccc2)=C(C#N)C1c1ccc2c(c1)OCO2 (stereo not given) | 72 | n | 62 | 82 | n | 56 | 71 | 75
Cc1ccc(-c2ccc(/C=C/C(=O)c3ccccc3)o2)cc1 | 62 | x | 62 | 67 | n | 69 | 67 | 78
CCOC(=O)c1nnc(-c2cccs2)nc1Oc1ccccc1C(=O)OC | 51 | n | 41 | 49 | n | n | 35 | 50
CC(=O)c1sc(-c2ccc(Cl)cc2)cc1N | 59 | n | 50 | n | n | n | x | 45
